Values joined by “and” are separate entries in the source; they are usually repeats but may differ in a detail not shown here. Equal values may be shown once. Screen size: about 1,300 compounds; about 25 (2%) were called active. A call without a number means that no potency is given here. About 9% were inconclusive and are not listed. Calls come from the whole dose curve; as a rule, active = well fitted activation curve with a large enough effect; inconclusive = small, poorly fitted or top-dose-only effect; inactive = flat fitted curve, though single readings scatter. Many of the other results were omitted from the sample, so actives are more common in it than they were.
Potency is the fitted concentration of half-maximal effect.

Chain of Glucagon-like peptide 1 receptor (Homo sapiens) (P43220 whole entry, looked up): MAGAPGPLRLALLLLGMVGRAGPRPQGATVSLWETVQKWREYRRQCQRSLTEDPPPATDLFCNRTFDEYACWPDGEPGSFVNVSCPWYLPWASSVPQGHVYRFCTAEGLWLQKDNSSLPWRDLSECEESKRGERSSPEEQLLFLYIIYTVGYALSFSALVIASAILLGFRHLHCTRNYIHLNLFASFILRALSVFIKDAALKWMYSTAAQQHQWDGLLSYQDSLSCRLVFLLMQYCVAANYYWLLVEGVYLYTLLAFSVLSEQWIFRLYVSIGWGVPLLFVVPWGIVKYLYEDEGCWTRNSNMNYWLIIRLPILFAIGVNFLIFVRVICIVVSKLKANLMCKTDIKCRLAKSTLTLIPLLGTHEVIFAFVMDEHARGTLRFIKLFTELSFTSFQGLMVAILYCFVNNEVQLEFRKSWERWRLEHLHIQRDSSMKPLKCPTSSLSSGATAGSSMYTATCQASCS

This experiment deals with Glucagon-like peptide 1 receptor (Homo sapiens) (UniProt P43220). The experiment can be described thus: qHTS of GLP-1 Receptor Agonists: Hit Validation. The note with it: HEK293 GLP-1R, cAMP-response luciferase, 4-6 h; series mostly up to 46.1 µM. In a few lines:
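HEK293 cells stably co-expressing a cAMP-responsive luciferase reporter and GLP-1R (hypersensitive receptor for weak agonists; wild-type line for confirmation) were plated 12 h at 37 °C, exposed to compound 4-6 h, then read by luminescence after 12 min detection reagent.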
A general note: In qHTS, concentration-response curves come from the screen itself.
Turning to `O=CNc1cc(-c2ccccc2)cn2c(-c3ccc(F)c(Cl)c3)cnc12`, the Potency entry is “inactive”.

For `N#C/C(=C\c1ccc(N2CCOCC2)c([N+](=O)[O-])c1)c1nc2ccccc2[nH]1`, the Potency entry was “inactive”.

Turning to `CC1CCN(CCCNC(=O)c2cc3c(Cl)nc4ccccc4c3s2)CC1`, the Potency entry was “inactive”.

Regarding `O=c1[nH]n(CC2COC3(CCCCC3)O2)c(=O)c2ccccc12` (centres undefined), the Potency entry is “inactive”.

Turning to `CC(=NNC(=S)Nc1ccc(C)cc1)c1ccccn1`, the Potency result is “inactive”.

As for `COc1ccc(NC(=O)c2cccnc2)cc1OCC(C)C`, the Potency entry was “inactive”.

On to `Cc1nc2cc(-c3cccc(F)c3)nn2c(N2CCN(C(=O)c3ccco3)CC2)c1C`, for which the Potency result was “inactive”.

As for `COc1ccc(-c2cc(NC=O)c3ncc(-c4ccc(OC)c(OC)c4)n3c2)c(OC)c1`, the Potency was 2.59 µM (active).

In the case of `COCc1cccc(-c2csc(C(C)(O)c3cccc(F)c3)n2)c1` (centres undefined), the Potency result was “inactive”.

On to `Fc1ccccc1COc1ccc(Br)cc1CNCc1cccnc1`, for which the Potency result is “inactive”.

Take `COc1ccc(/C=N/n2c(-c3ccc(C)cc3)n[nH]c2=S)cc1OC`: the Potency result was “inactive”.

Consider `COc1ccc(C2=Nn3c(nnc3-c3ccccc3Cl)SC2)cc1OC1CCOC1` (centres undefined), for which the Potency was 13 µM (active).

Turning to `CCCn1c2ccc(F)cc2c2nnc(SCCN3CCOCC3)nc21`, the Potency result is “inactive”.

Consider `COc1ccc(CNC(=O)c2cccc3c(-c4cnn(C)c4)coc23)cc1OC`, for which the Potency entry was “inactive”.

Turning to `CCOC(=O)c1c(NC(=O)Cc2ccccc2)sc2c1CCN(CC)C2`, the Potency result is “inactive”.

Turning to `c1coc(Cn2c(-c3ccco3)nc3ccccc32)c1`, the Potency result was “inactive”.

Turning to `CCOC(=O)c1nnn(-c2nonc2N)c1-c1cccs1`, the Potency result is “inactive”.

On to `CCOC(=O)c1c(NC(=O)COC)sc(C)c1C`, for which the Potency result was “inactive”.

Regarding `COc1cccc(C(C)(O)c2nc(-c3ccc(OC)c(OC)c3)cs2)c1` (centres undefined), the Potency result was “inactive”.

With `COc1ccc(C2=Nn3c(nnc3-c3ccccc3)SC2)cc1OC`, the Potency result was “inactive”.

In the case of `COc1ccc(C2=Nn3c(nnc3C3CCCCC3)SC2)cc1OC`, the Potency was 8.2 µM (active).

Turning to `COc1ccc(C(=O)COC(=O)c2cc([N+](=O)[O-])ccc2N2CCOCC2)c(OC)c1`, the Potency is 20.6 µM (active).

On to `COc1cccc(Nc2nc(N)c([N+](=O)[O-])c(NCc3ccco3)n2)c1`, for which the Potency entry was “inactive”.

Regarding `COc1cc2c(cc1OC)C1=C(C#N)CCC(=NC(=O)c3ccc(Cl)cc3)N1CC2`, the Potency result was “inactive”.

Take `O=C(OCc1csc(-c2ccccc2)n1)c1ccccc1O`: the Potency entry was “inactive”.

With `CCOC(=O)C1=C(COC(=O)c2cc(S(=O)(=O)N3CCOCC3)ccc2F)NC(=O)NC1C` (centres undefined), the Potency entry is “inactive”.

In the case of `CC(CCc1ccco1)NC(=O)c1cccc2c1C(=O)N(C1CCCCC1)C2` (centres undefined), the Potency entry was “inactive”.

Take `Nc1nc2sc3c(c2c(=O)s1)CCCC3`: the Potency entry is “inactive”.

On to `CCOC(=O)C1CCCN(C2=NC(=O)/C(=C/c3ccc(O)c(OCC)c3)S2)C1` (centres undefined), for which the Potency entry was “inactive”.

With `CCOC(=O)c1c(C)c(C(=O)N2CCCCCC2)c(C)n1C`, the Potency result was “inactive”.

For the compound `COc1cc2c(cc1OC)/C(=C/C(=O)c1ccccc1)NCC2`, the Potency entry is “inactive”.

For the compound `Cc1cc(C)c2c(N)c(C(=O)NCC3CCCCC3)sc2n1`, the Potency entry is “inactive”.

Turning to `CC(=O)NC1(c2ccccc2)CCN(c2cc(C)nc(-c3ccccc3)n2)CC1`, the Potency entry is “inactive”.

Take `COc1ccc([N+](=O)[O-])cc1NS(=O)(=O)c1cc(C(=O)N2CCN(C)CC2)ccc1OC`: the Potency entry is “inactive”.

Regarding `CCN1CCN(C2=C(Cl)C(=O)N(Cc3ccccc3)C2=O)CC1`, the Potency result is “inactive”.

As for `COc1ccc(N/C=C/C(=O)c2ccc(OC)c(OC)c2)cc1`, the Potency result was “inactive”.

Consider `COc1ccc(Cn2c(SCC#N)nc3ccc(N4CCOCC4)cc3c2=O)cc1`, for which the Potency result is “inactive”.

As for `CC1(c2ccccc2)NC(=O)N(CC(=O)NNC(=O)c2ccccc2F)C1=O` (centres undefined), the Potency entry is “inactive”.

As to `CC(=O)c1oc2ccccc2c1NC(=O)CN1CCCCC1`, the Potency result was “inactive”.

For the compound `Cc1cc(C)nc(N2CCCC(C(=O)Nc3ccc4nc(C)c(C)nc4c3)C2)n1` (centres undefined), the Potency entry was “inactive”.

For the compound `CC(=O)c1cccc(N2C(=O)C3C4CCC(C4=C(C)C)C3C2=O)c1` (centres undefined), the Potency entry is “inactive”.

Take `COc1cc(SC)ccc1C(=O)OCc1nc2ccsc2c(=O)[nH]1`: the Potency result was “inactive”.

In the case of `C=C[C@@]1(C)CC(=O)[C@]2(O)[C@@]3(C)[C@@H](O)CCC(C)(C)[C@@H]3[C@H](OC(C)=O)[C@H](O)[C@@]2(C)O1`, the Potency was 9.2 µM (active).

`CCN(CC)S(=O)(=O)c1cc(NC(=O)c2ccccc2OCc2c(C)noc2C)ccc1C`: the Potency entry is “inactive”.

As to `CC(=O)Nc1cc(-c2ccccc2Cl)cn2c(-c3ccc(S(C)(=O)=O)cc3)cnc12`, the Potency result is “inactive”.

For the compound `CCc1ccc(C(=O)COC(=O)c2cc([N+](=O)[O-])ccc2N2CCOCC2)cc1`, the Potency entry is “inactive”.

For the compound `Cc1ccc(CNc2cc(-c3nn4c(C)nnc4s3)ccc2C)s1`, the Potency result is “inactive”.

Take `COCCCNC(=S)N/N=C/c1ccc2ccccc2c1`: the Potency result is “inactive”.

In the case of `COc1ccc(C(=O)NCC2(c3ccc(OC)c(OC)c3)CCCC2)cc1OC`, the Potency result is “inactive”.

Turning to `COc1ccc(-c2cnc3c(NC=O)cc(-c4ccc(C(=O)N5CCOCC5)cc4)cn23)cc1OC`, the Potency result is “inactive”.

On to `CCSc1cc(C)nc2c(-c3ccccc3)c(C)nn12`, for which the Potency result was “inactive”.

Take `CCc1nc(SCCO)c2oc3ccccc3c2n1`: the Potency entry is “inactive”.

Regarding `COc1ccc(F)cc1-c1cc(NC(C)=O)c2ncc(-c3cc(OC)c(OC)c(OC)c3)n2c1`, the Potency result was “inactive”.

On to `CC1Cc2cc(S(=O)(=O)N3CCCC(C(=O)N4CCCCC4)C3)ccc2N1C(=O)C1CC1` (centres undefined), for which the Potency result was “inactive”.

On to `COCCN(Cc1ccccc1)C(=O)c1cc(-c2ccc(OC)c(OC)c2)nc2ccccc12`, for which the Potency result is “inactive”.

As for `COc1ccccc1Nc1nc(Cl)nc(Nc2ccccc2OC)n1`, the Potency entry was “inactive”.

On to `COc1cc(-c2cnc3c(NC=O)cc(-c4ccccc4Cl)cn23)cc(OC)c1OC`, for which the Potency is 5.8 µM (active).

Consider `C=CCOc1nc2c(c(=O)n(C)c(=O)n2C)n1Cc1ccccc1Cl`, for which the Potency entry is “inactive”.

For `COc1cc2c(cc1OC)CN(C(=O)c1ccc(N3CCCC3)c([N+](=O)[O-])c1)CC2`, the Potency result was “inactive”.

As for `COc1ccc(-c2cc(=O)[nH]c(NCc3ccccc3)n2)cc1`, the Potency entry is “inactive”.

Turning to `COc1cc2c(cc1OC)C(C)N(C(=O)C1COc3ccccc3O1)CC2` (centres undefined), the Potency result was “inactive”.

With `CCCc1cc(-c2ccc(O)c(OCC)c2)c(C#N)c(N)n1`, the Potency result was “inactive”.

Regarding `C=C[C@@]1(C)CC(=O)[C@]2(O)[C@@]3(C)[C@@H](O)CCC(C)(C)[C@@H]3[C@H](O)[C@H](OC(C)=O)[C@@]2(C)O1`, the Potency was 2 µM (active) and 1.84 µM (active).

For the compound `CCOc1ccc(CCNC(=O)c2ccc3ccccc3n2)cc1OCC`, the Potency result was “inactive”.

For the compound `CC(=O)c1cccc(Nc2nc(=O)c3cccnc3s2)c1`, the Potency result is “inactive”.

Turning to `COC(=O)[C@@H]1CCCN1C(=O)c1cc(COc2cccc3cccnc23)on1`, the Potency result was “inactive”.

Regarding `COc1cc(SC)ccc1C(=O)Nc1ccccc1`, the Potency result is “inactive”.

In the case of `COCc1cc(C)nc2sc(C(=O)OC(C)C)c(N)c12`, the Potency entry was “inactive”.

With `Cc1ccc(CNCCCSc2ncccn2)cc1`, the Potency result was “inactive”.

Turning to `CCOC(=O)c1sc(NC(=O)C2=COCCO2)c(C#N)c1C`, the Potency result is “inactive”.

For the compound `COc1ccc(S(=O)(=O)N(C)C)cc1NC(=O)c1ccc(OCC(=O)N2CCOCC2)c(OC)c1`, the Potency entry is “inactive”.

Turning to `O=c1[nH]nc(-c2ccc(NCCO)c([N+](=O)[O-])c2)c2ccccc12`, the Potency result is “inactive”.

Turning to `CC(OC(=O)c1ccc2ncsc2c1)C(=O)NC1CCCCC1C` (centres undefined), the Potency entry was “inactive”.

For the compound `CCOC(=O)c1c(C)[nH]c(C)c1C(=O)COC(=O)c1sccc1C`, the Potency result is “inactive”.

The record behind these values is PubChem BioAssay AID743262 (National Center for Advancing Translational Sciences (NCATS), 2014).
